From article PMC7862700, “An all-to-all approach to the identification of sequence-specific readers for epigenetic DNA modifications on cytosine” come the findings set out here.

Holding throughout (experiment): DAPPL (digital affinity profiling via proximity ligation, sequencing); 10 mM Tris-HCl pH 7.5, 50 mM NaCl, 1 mM DTT, 4% glycerol, room temperature, 30 min; GST-TFs on glutathione beads, 16-mer random dsDNA library, 0.1% formaldehyde crosslink after washing; high values mean tight binding
One experiment concerns the target T1, FEV (Homo sapiens, UniProt Q99581 1-238).
T1 sequence: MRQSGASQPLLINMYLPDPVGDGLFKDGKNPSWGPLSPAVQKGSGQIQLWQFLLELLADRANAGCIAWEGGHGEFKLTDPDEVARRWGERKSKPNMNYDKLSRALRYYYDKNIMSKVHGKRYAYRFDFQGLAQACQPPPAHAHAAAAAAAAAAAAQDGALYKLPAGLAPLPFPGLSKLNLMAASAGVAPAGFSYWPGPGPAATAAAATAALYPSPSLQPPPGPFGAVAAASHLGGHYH
As to conditions: protein: recombinant; tags: N-terminal GST; dsDNA, one strand shown. The essentials: (§1)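 Yeast served to express human transcription factors as GST fusions, which were then captured on glutathione beads and labelled with DNA barcodes. Pooled with a tag-only sample, they were incubated with 200 nmole of a 16-mer random double-stranded DNA library for 30 min at room temperature in Tris/NaCl/DTT/glycerol buffer, washed, crosslinked with 0.1% formaldehyde, ligated by proximity, amplified by PCR and sequenced. Dividing each hexamer's read frequency for a factor by its frequency for the tag-only sample gives the binding signal.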

The next experiment addresses ETV5 (Homo sapiens, UniProt P41161 1-510). As to conditions: protein: recombinant; tags: N-terminal GST; dsDNA, one strand shown. Put shortly: as §1
The target in another experiment is HSF1 (Homo sapiens, UniProt Q00613 1-529). As to conditions: protein: recombinant; tags: N-terminal GST; chain copies: 3; dsDNA, one strand shown. Put shortly: as §1
HSF1, sequence (Q00613 whole entry): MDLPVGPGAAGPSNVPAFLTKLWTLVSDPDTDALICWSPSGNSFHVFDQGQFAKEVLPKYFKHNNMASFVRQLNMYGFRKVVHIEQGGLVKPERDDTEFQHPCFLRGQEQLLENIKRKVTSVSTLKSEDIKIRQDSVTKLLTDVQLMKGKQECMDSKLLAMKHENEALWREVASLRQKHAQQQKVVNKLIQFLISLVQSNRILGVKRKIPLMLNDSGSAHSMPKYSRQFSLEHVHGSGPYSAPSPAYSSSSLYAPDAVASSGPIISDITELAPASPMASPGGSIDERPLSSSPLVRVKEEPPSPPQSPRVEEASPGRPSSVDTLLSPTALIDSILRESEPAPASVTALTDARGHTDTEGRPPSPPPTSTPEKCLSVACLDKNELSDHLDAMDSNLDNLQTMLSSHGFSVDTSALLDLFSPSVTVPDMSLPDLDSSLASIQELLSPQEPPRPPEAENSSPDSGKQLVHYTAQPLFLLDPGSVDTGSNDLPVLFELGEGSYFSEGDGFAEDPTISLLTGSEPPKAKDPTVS
A further experiment addresses T2, SPIC (Homo sapiens, UniProt Q8N5J4 1-248).
T2 sequence: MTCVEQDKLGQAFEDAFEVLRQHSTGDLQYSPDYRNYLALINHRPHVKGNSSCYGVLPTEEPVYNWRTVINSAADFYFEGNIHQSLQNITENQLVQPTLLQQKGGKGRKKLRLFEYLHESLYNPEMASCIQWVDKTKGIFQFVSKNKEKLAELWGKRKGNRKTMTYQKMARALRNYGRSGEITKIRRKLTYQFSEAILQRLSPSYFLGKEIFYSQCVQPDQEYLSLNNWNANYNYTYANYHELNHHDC
As to conditions: protein: recombinant; tags: N-terminal GST; dsDNA, one strand shown. Put shortly: as §1

The target of another experiment is ELF4 (Homo sapiens, UniProt Q99607 1-663). As to conditions: protein: recombinant; tags: N-terminal GST; dsDNA, one strand shown. The essentials:
as §1

In another experiment the target is T3, ELK4 (Homo sapiens, UniProt P28324-2 1-405).
T3 sequence: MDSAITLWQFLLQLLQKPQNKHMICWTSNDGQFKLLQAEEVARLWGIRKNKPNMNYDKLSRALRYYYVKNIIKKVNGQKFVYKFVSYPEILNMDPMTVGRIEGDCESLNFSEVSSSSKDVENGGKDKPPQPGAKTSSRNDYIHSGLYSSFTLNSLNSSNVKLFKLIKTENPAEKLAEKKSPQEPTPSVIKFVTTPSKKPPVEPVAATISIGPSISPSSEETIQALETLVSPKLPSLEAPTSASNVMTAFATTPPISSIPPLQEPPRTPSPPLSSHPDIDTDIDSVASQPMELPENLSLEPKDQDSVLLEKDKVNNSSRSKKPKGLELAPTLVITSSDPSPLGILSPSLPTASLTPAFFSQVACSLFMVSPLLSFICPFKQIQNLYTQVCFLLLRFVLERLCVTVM
As to conditions: protein: recombinant; tags: N-terminal GST; dsDNA, one strand shown. Put shortly: as §1

Another experiment concerns the target T4, ETV2 (Homo sapiens, UniProt O00321 1-342).
T4 sequence: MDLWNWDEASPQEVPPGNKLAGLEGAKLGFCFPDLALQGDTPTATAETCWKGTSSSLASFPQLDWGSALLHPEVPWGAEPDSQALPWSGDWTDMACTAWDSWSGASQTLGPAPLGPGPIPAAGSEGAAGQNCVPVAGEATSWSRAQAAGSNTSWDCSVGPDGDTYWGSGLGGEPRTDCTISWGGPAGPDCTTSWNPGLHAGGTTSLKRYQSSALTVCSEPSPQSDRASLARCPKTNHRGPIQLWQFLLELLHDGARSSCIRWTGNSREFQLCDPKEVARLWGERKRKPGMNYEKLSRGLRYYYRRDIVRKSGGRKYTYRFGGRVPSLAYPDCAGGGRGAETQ
As to conditions: protein: recombinant; tags: N-terminal GST; dsDNA, one strand shown. Put shortly:
as §1

For the next experiment, the target named is T5, ELF3 (Homo sapiens, UniProt P78545 1-371).
T5 sequence: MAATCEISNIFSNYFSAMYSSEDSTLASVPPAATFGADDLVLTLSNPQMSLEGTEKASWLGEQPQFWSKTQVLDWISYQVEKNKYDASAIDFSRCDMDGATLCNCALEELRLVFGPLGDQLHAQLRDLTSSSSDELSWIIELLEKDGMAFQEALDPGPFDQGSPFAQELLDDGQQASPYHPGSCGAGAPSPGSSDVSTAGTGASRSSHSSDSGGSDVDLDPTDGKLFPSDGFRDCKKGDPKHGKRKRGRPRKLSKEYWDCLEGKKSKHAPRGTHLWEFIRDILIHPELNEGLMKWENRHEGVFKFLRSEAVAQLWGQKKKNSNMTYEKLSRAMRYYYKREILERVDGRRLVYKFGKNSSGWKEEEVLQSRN
As to conditions: protein: recombinant; tags: N-terminal GST; dsDNA, one strand shown. The essentials: as §1

For another experiment, the target named is CRX (Homo sapiens, UniProt O43186 1-299). As to conditions: protein: recombinant; tags: N-terminal GST; dsDNA, one strand shown. Put shortly:
as §1

For another experiment, the target named is ETV1 (Homo sapiens, UniProt P50549 1-477). As to conditions: protein: recombinant; tags: N-terminal GST; dsDNA, one strand shown. Put shortly:
as §1

In a further experiment the target is T6, ERF (Homo sapiens, UniProt P50548 1-548).
T6 sequence: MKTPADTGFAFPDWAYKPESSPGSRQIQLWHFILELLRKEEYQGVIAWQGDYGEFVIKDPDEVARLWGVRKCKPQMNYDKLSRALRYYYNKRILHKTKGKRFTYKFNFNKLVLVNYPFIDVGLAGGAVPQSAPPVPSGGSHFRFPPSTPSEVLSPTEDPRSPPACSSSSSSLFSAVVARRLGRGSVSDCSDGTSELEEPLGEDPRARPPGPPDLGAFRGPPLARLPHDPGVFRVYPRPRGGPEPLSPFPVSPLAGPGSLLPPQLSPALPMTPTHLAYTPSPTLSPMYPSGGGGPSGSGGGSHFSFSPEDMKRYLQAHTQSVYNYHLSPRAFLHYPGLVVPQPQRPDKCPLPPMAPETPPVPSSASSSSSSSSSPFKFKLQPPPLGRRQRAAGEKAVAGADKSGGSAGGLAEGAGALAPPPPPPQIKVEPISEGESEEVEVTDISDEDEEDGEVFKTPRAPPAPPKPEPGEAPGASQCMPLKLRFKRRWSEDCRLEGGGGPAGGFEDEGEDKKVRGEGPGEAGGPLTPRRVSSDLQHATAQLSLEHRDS
As to conditions: protein: recombinant; tags: N-terminal GST; dsDNA, one strand shown. Put shortly:
as §1

The target in a further experiment is T7, ETV3L (Homo sapiens, UniProt Q6ZN32 1-361).
T7 sequence: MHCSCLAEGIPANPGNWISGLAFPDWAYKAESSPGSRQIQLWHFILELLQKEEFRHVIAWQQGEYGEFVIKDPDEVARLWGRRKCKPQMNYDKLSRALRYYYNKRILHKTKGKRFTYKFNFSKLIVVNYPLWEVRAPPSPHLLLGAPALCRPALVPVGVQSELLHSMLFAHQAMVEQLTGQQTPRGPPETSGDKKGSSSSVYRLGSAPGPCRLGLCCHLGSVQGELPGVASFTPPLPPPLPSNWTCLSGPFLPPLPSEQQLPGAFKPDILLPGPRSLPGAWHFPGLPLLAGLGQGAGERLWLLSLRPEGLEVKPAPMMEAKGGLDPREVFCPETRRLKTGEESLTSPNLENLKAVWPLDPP
As to conditions: protein: recombinant; tags: N-terminal GST; dsDNA, one strand shown. The essentials: as §1

The next experiment addresses T8, ETS2 (Homo sapiens, UniProt P15036 1-469).
T8 sequence: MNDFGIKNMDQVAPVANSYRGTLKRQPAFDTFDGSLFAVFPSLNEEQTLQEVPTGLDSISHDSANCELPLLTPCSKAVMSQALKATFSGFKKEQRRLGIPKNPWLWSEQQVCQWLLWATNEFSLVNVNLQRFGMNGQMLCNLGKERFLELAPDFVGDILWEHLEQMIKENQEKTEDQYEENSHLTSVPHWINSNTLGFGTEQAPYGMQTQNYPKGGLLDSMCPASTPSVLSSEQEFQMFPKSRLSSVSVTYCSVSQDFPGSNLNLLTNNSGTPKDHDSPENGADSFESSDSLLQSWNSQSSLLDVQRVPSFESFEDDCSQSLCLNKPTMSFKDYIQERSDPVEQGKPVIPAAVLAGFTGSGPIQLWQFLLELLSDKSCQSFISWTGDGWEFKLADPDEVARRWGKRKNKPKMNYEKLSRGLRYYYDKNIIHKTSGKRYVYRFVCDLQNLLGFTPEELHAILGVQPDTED
As to conditions: protein: recombinant; tags: N-terminal GST; dsDNA, one strand shown. Put shortly: as §1

Another experiment addresses T9, SPDEF (Homo sapiens, UniProt O95238 1-335).
T9 sequence: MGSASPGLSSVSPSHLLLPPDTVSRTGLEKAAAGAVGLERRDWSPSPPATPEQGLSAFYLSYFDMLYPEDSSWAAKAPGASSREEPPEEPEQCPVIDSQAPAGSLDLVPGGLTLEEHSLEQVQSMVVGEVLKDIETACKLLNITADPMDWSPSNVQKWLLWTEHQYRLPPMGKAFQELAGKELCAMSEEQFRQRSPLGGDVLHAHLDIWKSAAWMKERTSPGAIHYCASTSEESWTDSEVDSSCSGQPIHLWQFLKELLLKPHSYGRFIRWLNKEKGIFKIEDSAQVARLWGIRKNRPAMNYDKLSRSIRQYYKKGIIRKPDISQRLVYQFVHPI
As to conditions: protein: recombinant; tags: N-terminal GST; dsDNA, one strand shown. The essentials: as §1

A further experiment deals with T10, ETV7 (Homo sapiens, UniProt Q9Y603 1-341).
T10 sequence: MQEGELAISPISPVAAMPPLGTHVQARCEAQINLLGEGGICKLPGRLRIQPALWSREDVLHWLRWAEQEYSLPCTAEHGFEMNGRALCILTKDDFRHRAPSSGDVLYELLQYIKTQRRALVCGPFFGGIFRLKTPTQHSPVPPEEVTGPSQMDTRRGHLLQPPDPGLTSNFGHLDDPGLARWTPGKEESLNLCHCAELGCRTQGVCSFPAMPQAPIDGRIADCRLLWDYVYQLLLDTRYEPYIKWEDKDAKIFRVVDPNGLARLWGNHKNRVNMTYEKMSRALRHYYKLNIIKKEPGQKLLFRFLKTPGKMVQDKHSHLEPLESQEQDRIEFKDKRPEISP
As to conditions: protein: recombinant; tags: N-terminal GST; dsDNA, one strand shown. Put shortly:
as §1

Another experiment concerns the target T11, ELF5 (Homo sapiens, UniProt Q9UKW6-2 1-255).
T11 sequence: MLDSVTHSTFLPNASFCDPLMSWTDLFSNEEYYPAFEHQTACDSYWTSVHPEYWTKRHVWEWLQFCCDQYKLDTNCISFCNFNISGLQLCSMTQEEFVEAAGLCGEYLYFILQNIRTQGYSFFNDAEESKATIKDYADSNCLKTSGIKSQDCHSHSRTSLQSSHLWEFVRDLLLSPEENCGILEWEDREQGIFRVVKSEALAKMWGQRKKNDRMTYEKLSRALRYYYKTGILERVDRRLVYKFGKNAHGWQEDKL
As to conditions: protein: recombinant; tags: N-terminal GST; dsDNA, one strand shown. Put shortly: as §1

A further experiment has as its target T12, ETV3 (Homo sapiens, UniProt P41162-2 1-143).
T12 sequence: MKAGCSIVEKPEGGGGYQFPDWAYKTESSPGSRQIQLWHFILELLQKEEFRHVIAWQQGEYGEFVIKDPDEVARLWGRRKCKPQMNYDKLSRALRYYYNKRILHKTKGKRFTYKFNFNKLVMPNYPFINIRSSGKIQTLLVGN
As to conditions: protein: recombinant; tags: N-terminal GST; dsDNA, one strand shown. Put shortly: as §1

For a further experiment, the target named is ETV6 (Homo sapiens, UniProt P41212 1-452). As to conditions: protein: recombinant; tags: N-terminal GST; dsDNA, one strand shown. Put shortly: as §1
ETV6, sequence (P41212 whole entry): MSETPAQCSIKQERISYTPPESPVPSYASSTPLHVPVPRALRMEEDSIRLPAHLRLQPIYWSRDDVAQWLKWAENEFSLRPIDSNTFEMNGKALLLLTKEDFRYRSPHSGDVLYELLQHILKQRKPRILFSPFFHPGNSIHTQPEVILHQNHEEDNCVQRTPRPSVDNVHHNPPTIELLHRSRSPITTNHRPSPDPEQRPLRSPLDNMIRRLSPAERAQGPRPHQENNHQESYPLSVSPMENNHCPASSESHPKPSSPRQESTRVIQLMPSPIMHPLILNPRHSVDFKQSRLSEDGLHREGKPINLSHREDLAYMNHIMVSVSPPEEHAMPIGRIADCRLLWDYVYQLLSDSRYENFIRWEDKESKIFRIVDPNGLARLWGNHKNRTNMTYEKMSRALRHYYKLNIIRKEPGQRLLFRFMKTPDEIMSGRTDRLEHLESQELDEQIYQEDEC

ETV5, sequence (P41161 whole entry): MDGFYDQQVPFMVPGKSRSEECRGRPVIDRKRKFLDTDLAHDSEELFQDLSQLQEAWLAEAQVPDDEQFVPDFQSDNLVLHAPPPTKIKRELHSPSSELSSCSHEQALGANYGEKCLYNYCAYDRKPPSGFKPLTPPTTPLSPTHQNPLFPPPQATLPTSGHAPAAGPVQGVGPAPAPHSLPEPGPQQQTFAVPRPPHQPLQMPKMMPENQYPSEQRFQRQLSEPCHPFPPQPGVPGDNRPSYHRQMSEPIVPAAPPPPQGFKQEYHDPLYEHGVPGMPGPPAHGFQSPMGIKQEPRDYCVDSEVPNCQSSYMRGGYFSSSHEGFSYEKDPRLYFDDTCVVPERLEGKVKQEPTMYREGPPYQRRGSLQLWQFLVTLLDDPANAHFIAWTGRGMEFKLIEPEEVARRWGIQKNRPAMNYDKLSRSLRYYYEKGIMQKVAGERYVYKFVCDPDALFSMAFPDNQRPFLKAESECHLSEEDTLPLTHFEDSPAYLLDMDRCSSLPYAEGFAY
ETV1, sequence (P50549 whole entry): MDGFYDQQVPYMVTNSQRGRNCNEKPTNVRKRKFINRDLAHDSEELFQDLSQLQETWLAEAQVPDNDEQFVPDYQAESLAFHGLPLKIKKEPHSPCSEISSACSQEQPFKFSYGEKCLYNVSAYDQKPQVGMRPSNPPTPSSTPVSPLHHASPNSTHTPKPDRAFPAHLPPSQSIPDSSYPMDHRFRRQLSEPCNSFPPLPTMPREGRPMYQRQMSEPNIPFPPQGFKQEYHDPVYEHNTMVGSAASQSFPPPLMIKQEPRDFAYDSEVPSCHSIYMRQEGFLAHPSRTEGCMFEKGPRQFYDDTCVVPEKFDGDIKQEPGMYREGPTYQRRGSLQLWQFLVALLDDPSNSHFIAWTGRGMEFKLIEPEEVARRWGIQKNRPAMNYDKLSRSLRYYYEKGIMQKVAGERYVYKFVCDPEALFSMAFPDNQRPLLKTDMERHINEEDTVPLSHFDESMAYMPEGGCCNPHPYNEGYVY
CRX, sequence (O43186 whole entry): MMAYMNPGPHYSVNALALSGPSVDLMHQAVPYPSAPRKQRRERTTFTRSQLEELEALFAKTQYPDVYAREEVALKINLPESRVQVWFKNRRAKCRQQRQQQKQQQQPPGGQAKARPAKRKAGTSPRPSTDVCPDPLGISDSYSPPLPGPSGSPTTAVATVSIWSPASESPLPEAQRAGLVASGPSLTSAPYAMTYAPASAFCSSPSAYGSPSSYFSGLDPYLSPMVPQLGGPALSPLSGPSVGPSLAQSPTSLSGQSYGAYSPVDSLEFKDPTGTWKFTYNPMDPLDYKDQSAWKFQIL
ELF4, sequence (Q99607 whole entry): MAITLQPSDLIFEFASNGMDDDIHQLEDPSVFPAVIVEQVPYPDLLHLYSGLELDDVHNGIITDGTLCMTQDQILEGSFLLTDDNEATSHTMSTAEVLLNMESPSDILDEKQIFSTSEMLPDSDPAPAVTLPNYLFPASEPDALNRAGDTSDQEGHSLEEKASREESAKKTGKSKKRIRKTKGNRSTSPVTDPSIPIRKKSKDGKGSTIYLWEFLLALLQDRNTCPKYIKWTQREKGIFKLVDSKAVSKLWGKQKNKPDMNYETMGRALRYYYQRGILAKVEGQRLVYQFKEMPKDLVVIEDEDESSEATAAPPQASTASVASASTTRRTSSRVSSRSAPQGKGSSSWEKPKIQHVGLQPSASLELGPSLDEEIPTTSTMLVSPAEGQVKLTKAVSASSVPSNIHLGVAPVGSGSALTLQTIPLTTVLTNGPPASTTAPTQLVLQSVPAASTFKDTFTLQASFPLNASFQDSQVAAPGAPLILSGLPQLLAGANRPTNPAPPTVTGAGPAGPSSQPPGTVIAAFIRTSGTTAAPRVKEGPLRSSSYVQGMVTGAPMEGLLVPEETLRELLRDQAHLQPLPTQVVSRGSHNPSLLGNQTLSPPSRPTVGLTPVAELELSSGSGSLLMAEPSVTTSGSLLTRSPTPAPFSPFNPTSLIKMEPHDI

On to GCCCTT, for which the binding signal in the experiment with FEV was 1.19 fold enrichment (6-mer frequency, TF over GST control); in the experiment with ETV5 it was 1.16 fold enrichment (6-mer frequency, TF over GST control); with HSF1 it was 1.11 fold enrichment (6-mer frequency, TF over GST control); in the experiment with SPIC it was 1.1 fold enrichment (6-mer frequency, TF over GST control); in the experiment with ELF4, 1.13 fold enrichment (6-mer frequency, TF over GST control); in the experiment with ELK4, 1.19 fold enrichment (6-mer frequency, TF over GST control). Further, the binding signal was 1.28 fold enrichment (6-mer frequency, TF over GST control) in the experiment with ETV2; 1.29 fold enrichment (6-mer frequency, TF over GST control) with ELF3; 1.06 fold enrichment (6-mer frequency, TF over GST control) in the experiment with CRX; 1.17 fold enrichment (6-mer frequency, TF over GST control) in the experiment with ETV1; 1.11 fold enrichment (6-mer frequency, TF over GST control) in the experiment with ERF; 1.16 fold enrichment (6-mer frequency, TF over GST control) with ETV3L. Moreover, the binding signal in the experiment with ETS2 is 1.15 fold enrichment (6-mer frequency, TF over GST control); in the experiment with SPDEF it was 1.26 fold enrichment (6-mer frequency, TF over GST control); in the experiment with ETV7, 1.07 fold enrichment (6-mer frequency, TF over GST control); in the experiment with ELF5 it was 1.09 fold enrichment (6-mer frequency, TF over GST control); with ETV3, 1.14 fold enrichment (6-mer frequency, TF over GST control); with ETV6, 1.27 fold enrichment (6-mer frequency, TF over GST control).
